Compound activity deposited in PubChem BioAssay by National Center for Advancing Translational Sciences (NCATS).
The list is not random: actives were taken first. Their share in the collection is about 11%.
Sm TGR block = S. mansoni TGR enzyme inhibition. purified TGR, DTNB reduction, TNB absorbance 405 nm. AID 485364. Q962Y6. actives 3% (n = 360,000). Potency, µM (series often up to 114 µM), for the others: top-dose activity change, negative = inhibition, most hits filed as inhibitors; further: on the % scale 0 is the no-effect control and ±100 the full control effect; nearly all actives have a fitted effect of over 60% in size
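Kinetic colorimetric format: TGR-catalysed, NADPH-driven DTNB reduction monitored via TNB absorbance. Enzyme dispensed at 20 nM; compound exposure 15 min at room temperature before reaction start.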
NS1 inh = inhibitors of influenza NS1 protein function. Potency, µM (series often up to 46.1 µM), for inactives: top-dose activity, positive = more growth. actives 0.4% (n = 270,000); calls by dose curve; further: actives are rising curves; nearly all actives have a fitted effect of over 50% in size
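Read-out: OD600 growth recovery of NS1-expressing budding yeast. Cells grown overnight at 30C in -URA glucose medium, washed, resuspended and diluted 1:100 in 2% galactose assay medium, pH 6.0. Same strain lacking NS1 served as positive control.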
Pf growth 96h = P. falciparum growth inhibition at 96 hours | P. falciparum luciferase reporter growth, 96 h | Potency, µM (highest dose often 28.7 µM), for inactives: top-dose activity change, negative = inhibition, hits mostly inhibitors | actives 6.9% (n = 320,000); further: on the % scale 0 is the no-effect control and ±100 the full control effect
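Luminescence readout: decreased luciferase signal marks inhibited growth of reporter-expressing P. falciparum in infected red cells (2% hematocrit, 0.05% parasitemia final), exposed to compound two generations (96 h, 37 C, 5% CO2).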
Pf growth 48h = inhibits P. falciparum growth in the first generation, 48 h. P. falciparum luciferase growth in erythrocytes, 48 h. AID 504832. Potency, µM (top dose mostly 28.7 µM), for inactives: top-dose activity change, negative = inhibition, actives largely listed as inhibitors. actives 5.9% (n = 310,000); further: on the % scale 0 is the no-effect control and ±100 the full control effect
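Read-out is firefly luciferase luminescence from an integrated reporter in P. falciparum, so falling signal marks reduced parasite growth. Infected erythrocytes were at 2% hematocrit and 0.1% parasitemia (final) in Albumax-supplemented RPMI 1640.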
AMA1 RON2 block = inhibitors of Plasmodium falciparum AMA1-RON2 interaction; AlphaScreen AMA1-biotinylated RON2 peptide binding; actives 0.2% (n = 360,000); Potency, µM (series often up to 58.2 µM), without a hit: top-dose activity change, negative = inhibition, usual class: inhibitors; AID 720542;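 further: 0% = vehicle wells and -100% = peptide control; nearly all actives have a fitted effect of over 45% in size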
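AMA1 (3D7) with his tag at 25 nM final met compounds first, then biotinylated RON2 peptide at 25 nM; detection used donor plus acceptor beads, 10 µg/mL apiece, read by AlphaScreen after 30 min at room temperature.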
Numbers without * were called inactive; i = inactive; ? = inconclusive; · = not tested or not shown. Unless noted, the call rests on the fitted dose curve; in most records, active means well fitted curve in the direction sought with a large enough effect; inconclusive means small, poorly fitted or top-dose-only effect, or another doubt; inactive means no such curve, though single readings can be large; an effect the other way counts as inactive or inconclusive. Potency means the concentration at half of the fitted maximal effect.

SMILES | Sm TGR block | NS1 inh | Pf growth 96h | Pf growth 48h | AMA1 RON2 block
COCCNC(=O)C(c1ccccc1F)N(C(=O)C(=O)NC1CCCC1)C1CCCCC1 (stereo not given) | -4% | 1% | 12µM* | -4% | 0%
Cc1ccc(CNC(=O)CCS(=O)(=O)c2ccc3c(c2)NC(=O)CS3)cc1 | -32% | 7% | 47% | 9% | -2%
Cc1cccc(NC(=O)CN(C)S(=O)(=O)c2cnc[nH]2)c1 | 6% | 2% | 1% | 46% | 6%
CC(C)N1CCN(c2ccc(OC[C@H]3CO[C@](Cn4cncn4)(c4ccc(Cl)cc4Cl)O3)cc2)CC1 | -2% | · | 9.3µM* | 13µM* | -13%
CCn1cc([N+](=O)[O-])c(C(=O)N2N=C(c3ccc(OC)cc3OC)CC2c2ccccc2O)n1 (stereo not given) | 3% | 11% | 10µM* | ? | -9%
CCc1sc(C(=O)Nc2ccc(OC)c(S(=O)(=O)N3CCOCC3)c2)cc1C | · | · | · | · | -5%
O=S(=O)(NCCOCC(F)(F)F)c1ccc2oc3ccccc3c2c1 | -25% | -35% | 0% | 12µM* | -7%
C/C(=N\NC(=O)CN(c1ccccc1)S(C)(=O)=O)c1ccccc1O | 2% | · | ? | 12µM* | 55%
CCc1ccc(CNC(=O)c2ccc(CS(=O)(=O)Cc3cccc(C)c3)o2)cc1 | 8% | · | · | · | ·
COc1ccc(C(=O)Nc2ccc3c(c2)CCCN3C(=O)c2cccs2)c(OC)c1 | 10% | -48% | 15µM* | ? | -6%
O=C(COC(=O)/C=C/c1ccc(Cl)cc1Cl)Nc1ccc2c(c1)OCCO2 | 16% | 6% | 2.9µM* | 28% | 0%
Cc1nc(-c2ccc(F)cc2)c(CC(=O)N2CCN(S(=O)(=O)c3cccc([N+](=O)[O-])c3)CC2)s1 | -8% | · | 12µM* | 9.3µM* | -22%
CCCOc1ccc(N2C(=O)CC(NCCNc3ccc([N+](=O)[O-])cn3)C2=O)cc1 (stereo not given) | 8.9µM* | -4% | 0% | 4% | 26%
Cc1ccc(C(CC(=O)N2CCOCC2)c2ccco2)cc1 (stereo not given) | 28µM* | ? | · | ? | 46%
COc1ccc2cc(CN(Cc3cccnc3)S(=O)(=O)c3ccccc3)c(=O)[nH]c2c1 | -7% | -10% | · | 10µM* | -5%
CCc1ccccc1N1CC(C(=O)Nc2nccs2)CC1=O (stereo not given) | 5% | 4% | 3% | 19% | -9%
COC(=O)c1cccc(-n2c(CCC(=O)O)ccc2-c2cccs2)c1 | 3.5µM* | 1% | 25% | -2% | -11%
O=C(Nc1ccc2c(c1)OCCO2)c1c(Cl)cccc1Cl | · | · | · | · | -11%
CCC1=C(OC(=O)N(CC)CC)N2C(=O)OC(=NCC(=O)OC)[C@]2(C)[C@H]2C1=CC[C@H]1C(=O)N(CC(=O)OC)C(=O)[C@H]12 | 9% | -5% | 64% | 31% | 10%
COc1cc(C(C)=O)ccc1OCC(=O)Nc1ccccc1N1CCCCC1 | 9% | · | ? | 13µM* | -20%
COc1ccc(Cn2nnnc2CN(Cc2cc3cc(C)ccc3[nH]c2=O)C2CCCC2)cc1 | 35µM* | -40% | -16% | ? | 0%
Cc1c(C)c2c(OCC(=O)NC3CC3)cc3c(c2oc1=O)CCC(C)(C)O3 | 10% | 8% | 12µM* | ? | 6%
COc1ccc(-c2cc(-c3ccc(Cl)cc3)n[nH]2)c(O)c1 | -6% | -7% | 18% | ? | 108%
CCn1nc(C)c2c(-c3ccccc3)cc(=O)n(C(C)C(=O)NCc3ccc(C)cc3)c21 (stereo not given) | -10% | · | · | · | ·
Cc1cn([C@H]2C[C@H](O)[C@@H](CNC/C=C/c3ccccc3[N+](=O)[O-])O2)c(=O)[nH]c1=O | · | · | · | · | 0%
SMILES | Sm TGR block | NS1 inh | Pf growth 96h | Pf growth 48h | AMA1 RON2 block
CCOc1ccc(N(C)Cc2cc(=O)oc3ccc(OCC)cc23)cc1 | -3% | 2% | 13% | -29% | 25µM*
COc1cccc(Oc2nc(C)nc3c2oc2ccccc23)c1 | 6% | · | · | · | ·
O=C(NCc1ccco1)/C(=C\c1cccs1)NC(=O)c1ccco1 | -7% | · | 4.1µM* | 35% | 12%
COc1ccc(C2=CC(c3ccc(C)cc3)n3nnnc3N2)cc1 (stereo not given) | -13% | -14% | ? | ? | 59%
O=C(c1ccco1)N1CCN(C(=O)N2c3ccccc3Sc3ccccc32)CC1 | -2% | -119% | ? | 12µM* | -19%
CC1(C(=O)NCCc2c[nH]c3ccccc23)CCN1CC1CCCCC1 (stereo not given) | · | · | · | · | -16%
COc1ccccc1NC(=O)COC(=O)C1CC1 | -1% | 5% | 3% | -5% | -1%
CC1=CC(=Nc2c(C)n(C)n(-c3ccccc3)c2=O)C=C(C)C1=O | 50µM* | 15% | ? | 7% | -25%
CCCCn1c(=O)n(CC(=O)Nc2ccc(OC)c(Cl)c2)c(=O)c2c1nc(CO)n2CCC | 3% | -19% | · | 10µM* | 3%
Cc1ccc(N(C)S(=O)(=O)c2nnc(NC(=O)c3ccco3)s2)cc1 | ? | -8% | 17% | 17% | 13%
COc1ccc(S(=O)(=O)N(C)C)cc1NC(C)C(=O)Nc1cccc(C#N)c1 (stereo not given) | -11% | · | ? | 2.9µM* | -7%
Cc1cc(C2(O)C(=O)Nc3ccccc32)ccc1F (stereo not given) | 5% | 6% | 5% | -6% | 3%
CCCN(CCC)Cc1c(C(=O)N/N=C/C(C)=C\c2ccco2)nnn1-c1nonc1N | ? | -12% | ? | ? | 15%
COc1ccc(NC(=S)Nc2ccc3nc(C)c(C)nc3c2)cc1 | 22µM* | 11% | ? | -2% | 0%
Cc1nnc(SCC2=C(C(=O)O)N3C(=O)C(NC(=O)Cn4ncc(Cl)c4C)C3SC2)s1 (stereo not given) | 3.2µM* | · | ? | ? | 61%
COc1ccc(C(=O)NCC(c2ccc(Cl)cc2)N2CCCCC2)cc1 (stereo not given) | -3% | · | · | · | ·
Cc1cc(C)n(-c2ccc(C(=O)N3CCN(S(=O)(=O)c4cccc(Br)c4)CC3)cc2)n1 | · | · | · | · | -6%
CCNC(=O)CC1C(=O)N(c2ccc(C)cc2)C(=O)N1CCOC (stereo not given) | 7% | 3% | 88% | 9% | -2%
Cc1c(Cl)cccc1NC(=O)c1ccc2nc(C(C)C)oc2c1 | -8% | · | · | · | ·
O=C(COC(=O)c1ccc(S(=O)(=O)N2CCCC2)cc1)Nc1cccc(Cl)c1 | 1% | · | 7% | 22% | -1%
Cc1ccc(Cl)c(NC(=O)Nc2csc3c2CCCC3)c1 | 9% | · | · | · | ·
CCOCCOC(=O)C1=C(C)NC(=O)NC1c1cc2c(cc1Br)OCO2 (stereo not given) | 0% | 12% | ? | -27% | -4%
Cc1ccc2[nH]c(CSc3nnc(NC(=O)COc4ccccc4F)s3)cc(=O)c2c1 | -2% | · | · | · | ·
CC1CCCN(CC(=O)Nc2ccc(S(=O)(=O)N3CCCCC3)cc2)C1 (stereo not given) | -1% | 15% | 9.3µM* | ? | -1%
Cc1ccc2c(CC(=O)N(C)c3c(N)n(Cc4ccccc4)c(=O)[nH]c3=O)coc2c1 | 0% | · | 10% | 6% | -8%
